AHR activator: AHR activators, primary screen, cell-based, luminescence, luciferase reporter, human; AHR-responsive luciferase reporter cells; AID 2796, 2010; hit rate 2.5% among 320,000; Aryl hydrocarbon receptor (Homo sapiens), P35869; activation, % at 5 µM; in the data active = activation above about 47%
APOBEC3A inh: APOBEC3A ssDNA deaminase inhibitors, primary screen, selectivity assay for APOBEC3G inhibitor project, biochemical, FAM/TAMRA oligo cleavage fluorescence. hit rate 0.41% among 330,000. recombinant A3A, FAM/TAMRA ssDNA deamination fluorescence. inhibition, % at 20 µM. DNA dC->dU-editing enzyme APOBEC-3A (Homo sapiens), P31941;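 active = at least 40% inhibition at 20 µM here, with at most 30% in a related deaminase screen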
Target sequence (P31941 whole entry, looked up): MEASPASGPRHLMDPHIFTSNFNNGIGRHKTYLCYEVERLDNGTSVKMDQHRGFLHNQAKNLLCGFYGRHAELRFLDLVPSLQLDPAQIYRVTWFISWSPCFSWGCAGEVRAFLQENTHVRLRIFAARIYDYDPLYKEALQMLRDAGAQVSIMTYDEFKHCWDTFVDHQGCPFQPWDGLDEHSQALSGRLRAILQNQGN
NTR1 agonist: agonists of human NTR1, primary screen, imaging, U2OS cells, beta-arrestin-GFP, high content; Neurotensin receptor type 1 (Homo sapiens), P30989; NTR1-U2OS beta-arrestin-GFP spot imaging, agonist mode; activation, % at 20 µM; hit rate 0.17% among 330,000; AID 493036, 2011;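 active = activation at or above 40% of the spot to cytoplasm intensity ratio, with at least 20 cells analyzed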
APOBEC3G inh: APOBEC3G DNA deaminase inhibitors, primary screen, biochemical, fluorescence, single-stranded DNA substrate, uHTS; DNA dC->dU-editing enzyme APOBEC-3G (Homo sapiens), Q9HC16; recombinant A3G, ssDNA deamination FAM/TAMRA fluorescence; inhibition, % at 20 µM; hit rate 0.28% among 330,000; AID 493012, 2011;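 active = inhibition of at least 40% at 20 µM, with no more than 30% in the related APOBEC3A deaminase screen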
Target sequence (Q9HC16 whole entry, looked up): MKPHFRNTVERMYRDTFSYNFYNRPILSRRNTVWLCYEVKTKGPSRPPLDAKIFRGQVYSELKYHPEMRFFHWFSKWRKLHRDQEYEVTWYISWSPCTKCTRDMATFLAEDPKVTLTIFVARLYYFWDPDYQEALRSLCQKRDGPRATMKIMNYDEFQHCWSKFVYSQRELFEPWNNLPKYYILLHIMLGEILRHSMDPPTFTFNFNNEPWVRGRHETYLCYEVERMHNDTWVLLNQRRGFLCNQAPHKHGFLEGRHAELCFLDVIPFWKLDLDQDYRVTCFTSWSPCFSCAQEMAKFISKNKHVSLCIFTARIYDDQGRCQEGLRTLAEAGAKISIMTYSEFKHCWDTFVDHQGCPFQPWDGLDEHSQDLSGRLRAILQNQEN
AHR act cf: AHR activators, confirmation, cell-based, luminescence, luciferase reporter, human; human cells, AHR-responsive luciferase reporter; hit rate 87% among 2,300; shares compounds with AHR activator; activation, % at 9 µM; in the data active = activation above about 49%;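 also: HepG2 hepatoma cells carrying a DRE-driven firefly luciferase reporter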
PXR counter: human PXR activators, counter-screen for AHR activator project, cell-based, luciferase luminescence; shares compounds with AHR activator; cell-based PXR reporter; activation, % at 11.6 µM; hit rate 88% among 2,300; AID 434939, 2010; in the data active = activation above about 11%;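 also: human hepatoma DPX-2 cells expressing full-length human PXR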
Large screens that a line does not name were inactive (follow-up assays come after a bar, where shown). Shown are actives, neighbours in structure and some others; about 3.2% of the full set was active somewhere.

Cc1cccc(C(=O)N=c2sccn2C)c1[N+](=O)[O-]	AHR activator 99.0 | AHR act cf 81.6 | PXR counter 141.8
CCCCCCNC(=O)c1c(O)c2cccc3c2n(c1=O)CCC3	none
O=C(COC(=O)CN1C(=O)c2ccccc2C1=O)Nc1cccc(F)c1	none
NNc1nc2ccc(Cl)cc2s1	AHR activator 115 | AHR act cf 106 | PXR counter 22
Cc1nc(C)c(-c2ccc(SCc3ccccc3F)nn2)s1	none
CCOC(=O)c1c(N/N=C/c2ccncc2)n[nH]c1C	AHR activator 97 | AHR act cf 66 | PXR counter 15
COC(=O)c1sccc1NC(=O)Cn1nnc(-c2ccccc2C)n1	none
Cc1cc(/C=N/NC(=O)c2cccs2)c(C)n1-c1cnccn1	AHR activator 109.8 | AHR act cf 117.8 | PXR counter 21.3
O=C(/C(=C(\[O-])c1ccccc1)[n+]1ccc2ccccc2c1)c1ccc(Cl)cc1	AHR activator 103.0 | AHR act cf 91.7 | PXR counter 53.6
CC(=O)c1sc(Nc2cccc3ccccc23)nc1C	none
COc1ccc(C(CNC(=O)c2[nH]c(C)c(C(C)=O)c2C)N2CCOCC2)cc1 (configuration not stated)	none
O=C(c1ccc(S(=O)(=O)N2CCOCC2)cc1)N(c1cccc(Cl)c1)C1C=CS(=O)(=O)C1 (configuration not stated)	none
O=C(C(O)c1ccccc1)N1N=C(c2ccccc2)CC1(O)C(F)(F)F (configuration not stated)	none (no result: AHR activator)
COc1ccc(OC)c(NC(=O)CN2CCc3ccccc3C2)c1	none
Cc1nn(C)c(C(=O)Nc2ccc(Br)cc2F)c1Br	AHR activator 88 | AHR act cf 110 | PXR counter 12
COc1ccc(-c2[nH]c(-c3ccc(C(=O)O)cc3)nc2-c2ccccc2)cc1	none
Fc1ccc(N/N=C2/CC(c3ccccc3)Oc3ccccc32)c(F)c1 (configuration not stated)	AHR activator 97.6 | AHR act cf 89.9 | PXR counter 26.2
COc1cc(/C=C(\C#N)c2nc3ccccc3[nH]2)ccc1OC(=O)c1ccco1	AHR activator 100 | AHR act cf inactive | PXR counter 14
CCn1c(-c2sc(-c3ccccc3)nc2C)n[nH]c1=S	AHR activator 81 | AHR act cf 119 | PXR counter 19
Cc1cc(SCC(=O)c2cccs2)nc2ccccc12	AHR activator 99 | AHR act cf 103 | PXR counter 155
COc1ccc(CNC(=O)COC(=O)[C@@H]2CCCN2C(=O)c2cccs2)cc1	none
COc1ccc2c(=O)c(C(=O)NCCc3ccccc3)c[nH]c2c1	none
CC(=O)Nc1cc(-c2ccc(Cl)cc2)[nH]n1	AHR activator 95.3 | AHR act cf 160.4
CCCN(CCC)CCNC(=O)c1cc2c(=O)n(C)c3ccccc3c2n1C	AHR activator 98 | AHR act cf 91 | PXR counter 42
CCn1nc(C)c(/C=N/NC(=O)c2c[nH]c3ccccc23)c1C	AHR activator 99
COc1ccc([N+](=O)[O-])cc1N/C(=N/S(=O)(=O)c1ccccc1)c1ccccc1	AHR activator 113 | AHR act cf 84 | PXR counter 133
COc1ccccc1-c1nc(-c2ccccn2)no1	AHR activator 113 | AHR act cf 118 | PXR counter inactive
Cn1nc(NC(=O)C(F)(F)F)c2ncc(-c3ccc(Cl)cc3)nc21	AHR activator 133.6 | AHR act cf 130.7 | PXR counter 37.1
COc1ccc2c(c1)C(=NNc1ccc(C(=O)O)cc1)c1cc(OC)ccc1-2	AHR activator 86 | AHR act cf 108 | PXR counter 11
Clc1ccccc1N/N=C/c1ccc2c(c1)OCO2	AHR activator 79.9 | AHR act cf 66.4 | PXR counter 35.2
COC(=O)c1c(-c2ccccc2OC)sc2cc3c(cc12)OCO3	AHR activator 108 | AHR act cf 92 | PXR counter 226
Cc1cc(C)nc(N/N=C/C2=C(N3CCOCC3)C(=C\c3ccc(Cl)cc3)/CC2)n1	AHR activator 90.1 | AHR act cf 125.6 | PXR counter 12.4
O=C(NCC1OCCc2ccccc21)c1ccco1 (configuration not stated)	AHR activator 86 | AHR act cf 129 | PXR counter 14
COc1ccc(-c2ccc(SCC(=O)NCc3ccco3)nn2)cc1OC	none
Clc1ccc(N=c2ssnc2Cl)cc1	AHR activator 59, APOBEC3G inh 76
CCOc1cc(CNCc2cccnc2)ccc1OCC(=O)NC(C)(C)C	none
Cc1cccc(C)c1OCC(=O)NCC1COc2ccccc2O1 (configuration not stated)	none
Cc1cccc(NC(=O)CN2C(=O)NC3(CCCC3)C2=O)n1	none
NC(=O)c1oc2ccccc2c1NC(=O)C1COc2ccccc2O1 (configuration not stated)	none
O=C(Nc1cccc(N2CCCC2)c1)c1cccs1	AHR activator 88.2 | AHR act cf 91.8 | PXR counter 37.3
Cc1ccc(C(=O)Nc2ccc(OCc3ccccc3)cc2)cc1[N+](=O)[O-]	none
CCN1CCc2nc3ccccc3c(C(=O)Nc3ccc(F)cc3)c2C1	AHR activator 94.0 | AHR act cf 63.0 | PXR counter 26.4
C/C=C/C(=O)OCC(=O)Nc1cc(-c2cc(C)c(C)cc2C)nn1-c1ccccc1	AHR activator 105 | AHR act cf 90 | PXR counter 85
C=CCNc1nc(N)c([N+](=O)[O-])c(Nc2cccc(Cl)c2)n1	AHR activator 89 | AHR act cf 132 | PXR counter 13
Cc1cccc(C)c1OCCN1CCCC1	AHR activator 95 | AHR act cf inactive | PXR counter 11
CON/C=C(\C=Nc1ccc(F)cc1)c1ncc(C(F)(F)F)cc1Cl	AHR activator 89 | AHR act cf 94 | PXR counter 23
Cn1ncc(Br)c1C(=O)Nc1ccc(F)cc1F	AHR activator 85 | AHR act cf 80 | PXR counter 17
C/C(=N\NC(=O)c1ccoc1C)c1cccc2ccccc12	none (no result: APOBEC3A inh, NTR1 agonist, APOBEC3G inh)
Cn1c(-c2ccc(Br)o2)nc2cc(Br)ccc21	AHR activator 116.3 | AHR act cf 125.5 | PXR counter 20.5
COc1cc2c(cc1NC(=O)Nc1ccc(C)cc1)oc1ccccc12	AHR activator 87 | AHR act cf 98
CCOC(=O)C1C2C=CC3(CN(C4CCCC4)C(=O)C13)O2 (configuration not stated)	none
